# Measured values from ChEMBL document CHEMBL2218924, “A broad activity screen in support of a chemogenomic map for kinase signalling research and drug discovery” (Biochem J, 2013).
# Legend:
# [1] = target: BDNF/NT-3 growth factors receptor (Homo sapiens) (UniProt Q16620); conditions: at 10 µM
# [2] = target: T1, Tyrosine-protein kinase TXK (Homo sapiens) (UniProt P42681); conditions: at 1 µM
# T1 sequence (whole entry): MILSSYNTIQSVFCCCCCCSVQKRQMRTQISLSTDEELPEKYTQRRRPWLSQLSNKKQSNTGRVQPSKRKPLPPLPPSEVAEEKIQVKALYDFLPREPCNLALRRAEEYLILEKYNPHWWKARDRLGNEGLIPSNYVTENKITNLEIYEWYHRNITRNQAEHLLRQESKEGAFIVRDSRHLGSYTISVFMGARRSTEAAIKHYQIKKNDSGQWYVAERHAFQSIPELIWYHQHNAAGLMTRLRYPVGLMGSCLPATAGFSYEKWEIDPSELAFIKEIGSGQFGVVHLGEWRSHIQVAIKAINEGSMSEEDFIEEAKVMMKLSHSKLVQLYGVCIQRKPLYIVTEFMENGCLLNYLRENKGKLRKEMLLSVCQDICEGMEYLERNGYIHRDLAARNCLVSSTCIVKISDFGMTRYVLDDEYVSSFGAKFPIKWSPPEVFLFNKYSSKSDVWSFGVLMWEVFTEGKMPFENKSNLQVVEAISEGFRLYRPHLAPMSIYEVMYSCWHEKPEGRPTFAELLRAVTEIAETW
# [3] = target: T1, Tyrosine-protein kinase TXK (Homo sapiens); conditions: at 10 µM
# [4] = target: T2, Serine/threonine-protein kinase ULK2 (Homo sapiens) (UniProt Q8IYT8); conditions: at 1 µM
# T2 sequence (whole entry): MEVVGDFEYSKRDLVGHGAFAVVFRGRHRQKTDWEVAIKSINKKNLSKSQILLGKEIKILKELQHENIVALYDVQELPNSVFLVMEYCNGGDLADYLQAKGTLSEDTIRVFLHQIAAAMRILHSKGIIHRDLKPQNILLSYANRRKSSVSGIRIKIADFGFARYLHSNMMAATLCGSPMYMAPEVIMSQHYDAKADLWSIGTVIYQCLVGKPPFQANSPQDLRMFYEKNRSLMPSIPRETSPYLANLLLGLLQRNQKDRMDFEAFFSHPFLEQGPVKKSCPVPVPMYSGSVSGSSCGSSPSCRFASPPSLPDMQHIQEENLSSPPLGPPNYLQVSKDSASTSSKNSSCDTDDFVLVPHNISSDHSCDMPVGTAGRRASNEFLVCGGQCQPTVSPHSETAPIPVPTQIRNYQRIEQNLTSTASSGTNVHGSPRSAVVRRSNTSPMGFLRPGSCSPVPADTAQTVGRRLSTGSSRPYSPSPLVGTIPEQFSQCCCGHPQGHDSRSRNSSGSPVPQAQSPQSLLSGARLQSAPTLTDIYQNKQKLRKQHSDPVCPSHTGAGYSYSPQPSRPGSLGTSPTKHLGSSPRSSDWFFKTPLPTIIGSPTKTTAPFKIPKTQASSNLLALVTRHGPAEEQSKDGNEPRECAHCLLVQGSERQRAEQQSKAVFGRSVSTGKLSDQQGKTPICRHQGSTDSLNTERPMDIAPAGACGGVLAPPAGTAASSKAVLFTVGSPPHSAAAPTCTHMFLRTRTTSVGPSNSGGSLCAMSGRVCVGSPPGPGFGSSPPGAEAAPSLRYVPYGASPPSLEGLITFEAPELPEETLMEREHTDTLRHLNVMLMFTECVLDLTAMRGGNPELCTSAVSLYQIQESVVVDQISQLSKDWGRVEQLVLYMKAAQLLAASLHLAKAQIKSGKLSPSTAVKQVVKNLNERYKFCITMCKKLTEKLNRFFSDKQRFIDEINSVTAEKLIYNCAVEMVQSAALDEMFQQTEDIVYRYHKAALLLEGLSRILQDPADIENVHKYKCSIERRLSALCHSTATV
# [5] = target: T3, Serine/threonine-protein kinase ULK3 (Homo sapiens) (UniProt Q6PHR2); conditions: at 10 µM
# T3 sequence (whole entry): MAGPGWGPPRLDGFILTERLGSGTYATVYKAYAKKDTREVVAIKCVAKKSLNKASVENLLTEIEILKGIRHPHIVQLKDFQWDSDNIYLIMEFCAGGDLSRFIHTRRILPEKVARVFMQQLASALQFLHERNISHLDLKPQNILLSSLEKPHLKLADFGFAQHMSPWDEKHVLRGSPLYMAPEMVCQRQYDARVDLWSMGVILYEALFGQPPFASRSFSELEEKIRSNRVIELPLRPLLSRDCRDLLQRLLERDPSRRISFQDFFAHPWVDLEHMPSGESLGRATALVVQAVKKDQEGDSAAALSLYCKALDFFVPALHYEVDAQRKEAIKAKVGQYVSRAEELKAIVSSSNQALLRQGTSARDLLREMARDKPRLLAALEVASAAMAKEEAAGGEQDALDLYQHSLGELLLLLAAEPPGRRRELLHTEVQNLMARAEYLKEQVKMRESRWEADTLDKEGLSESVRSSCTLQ
# [6] = target: Serine/threonine-protein kinase VRK2 (Homo sapiens) (UniProt Q86Y07); conditions: at 1 µM
# [7] = target: Serine/threonine-protein kinase VRK2 (Homo sapiens) (UniProt Q86Y07); conditions: at 10 µM
# [8] = target: Serine/threonine-protein kinase WNK2 (Homo sapiens) (UniProt Q9Y3S1); conditions: at 1 µM;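 also: residual WNK2 kinase activity expressed as percent of uninhibited control, assayed in MOPS buffer at pH 7.0 containing EDTA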
# [9] = target: T3, Serine/threonine-protein kinase ULK3 (Homo sapiens); conditions: at 1 µM
# [10] = target: T2, Serine/threonine-protein kinase ULK2 (Homo sapiens); conditions: at 10 µM
# Chain of Serine/threonine-protein kinase WNK2 (Homo sapiens) (Q9Y3S1 whole entry): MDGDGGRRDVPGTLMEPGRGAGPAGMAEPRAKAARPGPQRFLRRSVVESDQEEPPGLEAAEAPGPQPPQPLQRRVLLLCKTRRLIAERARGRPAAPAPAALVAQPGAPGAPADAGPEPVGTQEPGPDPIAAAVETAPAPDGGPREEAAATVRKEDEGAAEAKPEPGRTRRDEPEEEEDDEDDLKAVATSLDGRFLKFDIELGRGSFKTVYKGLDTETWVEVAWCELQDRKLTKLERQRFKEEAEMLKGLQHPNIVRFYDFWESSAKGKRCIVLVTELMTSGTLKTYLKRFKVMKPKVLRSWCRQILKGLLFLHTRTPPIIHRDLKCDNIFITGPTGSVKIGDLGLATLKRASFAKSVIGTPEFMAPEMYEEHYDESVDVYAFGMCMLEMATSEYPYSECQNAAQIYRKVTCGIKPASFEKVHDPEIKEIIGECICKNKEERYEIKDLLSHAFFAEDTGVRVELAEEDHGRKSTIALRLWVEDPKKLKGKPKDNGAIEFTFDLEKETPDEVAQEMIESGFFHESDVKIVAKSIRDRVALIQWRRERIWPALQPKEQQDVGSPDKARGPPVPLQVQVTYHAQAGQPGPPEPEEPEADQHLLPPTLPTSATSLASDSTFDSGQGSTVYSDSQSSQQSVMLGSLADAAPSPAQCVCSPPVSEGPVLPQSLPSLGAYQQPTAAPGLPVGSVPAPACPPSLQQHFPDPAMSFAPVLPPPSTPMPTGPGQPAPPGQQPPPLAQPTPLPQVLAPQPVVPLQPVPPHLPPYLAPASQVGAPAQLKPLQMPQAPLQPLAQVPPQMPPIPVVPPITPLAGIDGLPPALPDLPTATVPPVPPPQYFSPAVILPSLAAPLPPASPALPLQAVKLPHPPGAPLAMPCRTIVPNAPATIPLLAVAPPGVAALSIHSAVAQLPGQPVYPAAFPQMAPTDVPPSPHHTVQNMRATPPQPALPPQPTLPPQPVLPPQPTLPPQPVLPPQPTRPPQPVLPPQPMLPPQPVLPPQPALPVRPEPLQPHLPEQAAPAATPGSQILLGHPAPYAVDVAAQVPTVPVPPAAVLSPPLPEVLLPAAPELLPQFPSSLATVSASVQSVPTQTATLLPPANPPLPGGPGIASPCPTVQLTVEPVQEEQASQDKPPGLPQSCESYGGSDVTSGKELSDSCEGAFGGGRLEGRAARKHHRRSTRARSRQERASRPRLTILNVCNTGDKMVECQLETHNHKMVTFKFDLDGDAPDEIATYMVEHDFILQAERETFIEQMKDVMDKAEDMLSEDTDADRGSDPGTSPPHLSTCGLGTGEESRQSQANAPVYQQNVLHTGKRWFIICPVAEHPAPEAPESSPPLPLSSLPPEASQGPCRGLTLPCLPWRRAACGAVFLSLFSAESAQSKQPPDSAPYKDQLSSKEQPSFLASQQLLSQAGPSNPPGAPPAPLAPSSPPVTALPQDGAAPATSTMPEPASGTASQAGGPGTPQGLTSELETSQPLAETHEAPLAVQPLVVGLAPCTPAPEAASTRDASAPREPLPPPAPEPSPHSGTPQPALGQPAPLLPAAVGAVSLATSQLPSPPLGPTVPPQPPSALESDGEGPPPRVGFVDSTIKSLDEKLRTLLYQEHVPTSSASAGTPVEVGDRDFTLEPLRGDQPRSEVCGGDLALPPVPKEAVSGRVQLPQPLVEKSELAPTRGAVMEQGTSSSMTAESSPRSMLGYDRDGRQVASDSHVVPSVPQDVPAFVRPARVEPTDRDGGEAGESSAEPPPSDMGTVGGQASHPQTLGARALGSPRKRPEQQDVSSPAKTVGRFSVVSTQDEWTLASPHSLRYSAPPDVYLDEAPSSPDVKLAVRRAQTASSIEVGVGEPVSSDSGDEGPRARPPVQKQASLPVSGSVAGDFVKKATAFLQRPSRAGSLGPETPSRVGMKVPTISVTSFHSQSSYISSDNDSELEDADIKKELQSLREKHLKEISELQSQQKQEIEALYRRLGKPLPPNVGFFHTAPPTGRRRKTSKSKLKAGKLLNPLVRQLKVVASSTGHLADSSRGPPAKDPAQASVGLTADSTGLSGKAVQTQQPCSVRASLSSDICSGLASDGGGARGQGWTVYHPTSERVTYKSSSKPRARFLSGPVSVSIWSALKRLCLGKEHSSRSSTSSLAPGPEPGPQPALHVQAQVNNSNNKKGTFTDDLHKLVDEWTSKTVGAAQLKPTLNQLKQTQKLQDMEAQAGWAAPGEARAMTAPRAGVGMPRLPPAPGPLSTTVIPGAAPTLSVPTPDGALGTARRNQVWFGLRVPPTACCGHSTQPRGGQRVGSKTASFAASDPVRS
# Chain of BDNF/NT-3 growth factors receptor (Homo sapiens) (Q16620 32-822 limits assumed): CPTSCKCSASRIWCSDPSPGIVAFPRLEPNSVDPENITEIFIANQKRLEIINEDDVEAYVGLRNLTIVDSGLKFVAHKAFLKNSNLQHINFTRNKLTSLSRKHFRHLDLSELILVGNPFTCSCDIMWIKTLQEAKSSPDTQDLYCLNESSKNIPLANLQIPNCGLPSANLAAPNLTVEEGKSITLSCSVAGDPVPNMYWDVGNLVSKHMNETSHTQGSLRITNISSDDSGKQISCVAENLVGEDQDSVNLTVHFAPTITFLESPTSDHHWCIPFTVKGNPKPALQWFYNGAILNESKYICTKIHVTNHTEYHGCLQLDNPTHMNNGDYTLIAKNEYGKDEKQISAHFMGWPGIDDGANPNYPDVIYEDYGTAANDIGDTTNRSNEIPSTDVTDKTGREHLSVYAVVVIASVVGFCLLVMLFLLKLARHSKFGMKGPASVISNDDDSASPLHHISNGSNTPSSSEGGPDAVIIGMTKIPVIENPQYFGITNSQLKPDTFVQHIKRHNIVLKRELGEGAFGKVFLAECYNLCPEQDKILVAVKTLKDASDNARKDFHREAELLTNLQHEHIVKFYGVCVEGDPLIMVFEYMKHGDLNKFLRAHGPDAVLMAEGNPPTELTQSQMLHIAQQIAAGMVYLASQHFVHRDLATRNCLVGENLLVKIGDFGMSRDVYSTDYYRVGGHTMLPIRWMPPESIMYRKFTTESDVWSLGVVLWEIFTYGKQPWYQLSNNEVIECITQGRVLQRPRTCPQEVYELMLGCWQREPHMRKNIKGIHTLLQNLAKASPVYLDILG
# Chain of Serine/threonine-protein kinase VRK2 (Homo sapiens) (Q86Y07 whole entry): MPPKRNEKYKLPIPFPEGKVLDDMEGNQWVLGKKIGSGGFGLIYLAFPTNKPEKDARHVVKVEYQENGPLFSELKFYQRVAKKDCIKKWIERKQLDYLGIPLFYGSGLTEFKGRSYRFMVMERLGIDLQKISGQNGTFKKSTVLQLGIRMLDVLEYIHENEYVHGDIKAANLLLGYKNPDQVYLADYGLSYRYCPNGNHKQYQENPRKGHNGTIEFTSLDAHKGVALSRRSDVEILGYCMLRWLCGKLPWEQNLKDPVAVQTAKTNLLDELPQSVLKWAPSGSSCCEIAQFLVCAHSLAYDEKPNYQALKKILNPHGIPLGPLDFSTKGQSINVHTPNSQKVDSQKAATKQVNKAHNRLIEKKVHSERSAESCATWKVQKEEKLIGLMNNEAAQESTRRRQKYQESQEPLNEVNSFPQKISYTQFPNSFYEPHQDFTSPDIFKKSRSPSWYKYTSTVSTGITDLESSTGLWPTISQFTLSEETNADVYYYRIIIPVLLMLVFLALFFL
SMILES,residual activity [1] [%],residual activity [2] [%],residual activity [3] [%],residual activity [4] [%],residual activity [5] [%],residual activity [6],residual activity [7] [%],residual activity [8],residual activity [9] [%],residual activity [10] [%]
Nc1ncnc2c1c(-c1ccc(Oc3ccccc3)cc1)cn2C1CCCC1,-9,18,1,98,45,85% (inactive),72,103% (inactive),,
Cn1c2ccccc2c2c3c(c4c5ccccc5n(CCC#N)c4c21)CNC3=O,-12,8,8,99,16,97% (inactive),,97% (inactive),39,
CCOC(=O)c1c(C)[nH]c(/C=C2\C(=O)Nc3ccccc32)c1C,45,97,91,,70,,,,76,
O=C1NC(=O)c2c1c1c3ccccc3[nH]c1n1cncc21,20,71,79,103,70,93% (inactive),91,82% (inactive),80,86
O=C1NC(=O)C(c2cn(CCCO)c3ncccc23)=C1c1cnccn1,90,82,86,,92,,,,93,
O=C(O)/C=C/c1cc(Br)c(Br)c(Br)c1Br,83,94,95,109,93,109% (inactive),105,,98,107
CC(C)(C)n1nc(Cc2cccc3ccccc23)c2c(N)ncnc21,24,43,7,106,90,92% (inactive),68,98% (inactive),109,95
Nc1nccc(-c2c(-c3ccc(F)cc3)ncn2C2CCNCC2)n1,61,83,64,,,,,,,
CCCCc1c(-c2ccc(OC)cc2)[nH]c2nccnc12,76,53,55,,69,105% (inactive),100,105% (inactive),68,
COc1ccc(CNC(=O)Nc2ncc([N+](=O)[O-])s2)cc1,110,67,74,,,,,,,
CCN(CC)CCNC(=O)c1c(C)[nH]c(/C=C2\C(=O)Nc3ccc(Cl)cc32)c1C,-12,70,21,23,2,,,,17,2
O=C(Nc1nc2ccccc2n1CCN1CCOCC1)c1cccc([N+](=O)[O-])c1,15,104,77,,83,,,,103,
O=C1Nc2ccc(Cl)cc2/C1=C/c1cc(Cl)c(O)c(Cl)c1,3,93,80,,47,110% (inactive),92,,89,
Nc1n[nH]c2nc3ccccc3nc12,85,87,76,,84,99% (inactive),86,,87,92
COc1cc2ncnc(Nc3cccc(Cl)c3)c2cc1OC,61,87,49,104,79,102% (inactive),74,,102,100
COc1cc2c(cc1OC)-c1n[nH]c(Nc3cccc(F)c3)c1C2,31,64,20,,72,,,78% (inactive),98,
COc1cc2nccc(Oc3ccc(NC(=O)Nc4cc(C)on4)c(Cl)c3)c2cc1OC,-10,98,45,97,,103% (inactive),,100% (inactive),,99
O=C1C(Cl)=C(N2C(=O)CCC2=O)C(=O)c2ccccc21,93,76,87,,97,93% (inactive),98,89% (inactive),87,
CN([C@@H](Cc1ccc(OS(=O)(=O)c2cccc3cnccc23)cc1)C(=O)N1CCN(c2ccccc2)CC1)S(=O)(=O)c1cccc2cnccc12,50,,,,,,,,,
CC(C)(C)c1nc2c3ccc(F)cc3c3c(=O)[nH]ccc3c2[nH]1,-2,63,57,26,13,,,,56,25
O=C(c1ccccc1)c1ccc(N2CCOCC2)cc1O,113,82,70,,92,98% (inactive),94,115% (inactive),,94
O=C(CCCc1ccc(-c2ccccc2F)cc1)Nc1ccc(O)cc1,100,99,89,112,95,102% (inactive),96,104% (inactive),101,98
CCCC(=O)Oc1ccc2[nH]c(C(=O)c3cc4ccccc4[nH]3)cc2c1,13,102,82,103,85,105% (inactive),84,,105,97
O=c1cc(N2CCOCC2)oc2c1ccc1ccccc12,102,90,85,102,94,105% (inactive),90,110% (inactive),106,88
O=C(c1cc2cc(O)ccc2[nH]1)c1cc2cc(O)ccc2[nH]1,-12,64,22,82,22,72% (inactive),37,83% (inactive),73,38
COc1ccc(-c2cnc3c(-c4ccsc4)cnn3c2)cc1,73,70,83,99,90,,,,96,96
